Source: PubChem
Most compounds without a hit are left out; they make up all but 2.6% or so of the library.
PAD4 FP inh: PAD4 (human) enzyme inhibition | Q9UM07 | recombinant PAD4, RCA probe fluorescence polarization | inhibition, % at 6.36 µM | 330,000 tested, 0.41% active;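 active = percent inhibition above a cutoff equal to the mean of all tested compounds plus 3 SD, cut at about 15% in these data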
PME-1 inh: blocks human protein phosphatase methylesterase 1; 320,000 tested, 0.53% active; recombinant PME-1, FP-Rh probe fluorescence polarization; Q9Y570; inhibition, % at 5.9 µM;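 active = inhibition above the campaign mean of all compounds plus 3 SD, cut at about 26% in these data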;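 note: competitive labeling of PME-1 active site by serine hydrolase directed probe; inhibitors block probe labeling so polarization falls and inhibition rises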
Target sequence (Q9Y570 whole entry, looked up): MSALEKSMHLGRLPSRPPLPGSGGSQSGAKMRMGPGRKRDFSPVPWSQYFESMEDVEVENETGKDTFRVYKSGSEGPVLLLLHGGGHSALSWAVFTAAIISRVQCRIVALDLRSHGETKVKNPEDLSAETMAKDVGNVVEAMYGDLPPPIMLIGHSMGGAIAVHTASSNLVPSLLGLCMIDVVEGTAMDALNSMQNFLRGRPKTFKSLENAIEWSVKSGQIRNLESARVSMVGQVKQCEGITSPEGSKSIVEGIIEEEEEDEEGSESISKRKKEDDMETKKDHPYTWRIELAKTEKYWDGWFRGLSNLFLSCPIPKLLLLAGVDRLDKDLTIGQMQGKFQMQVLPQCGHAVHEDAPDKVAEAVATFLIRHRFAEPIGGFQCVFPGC
SIAE primary: human SIAE inhibition, primary screen | AID 1053197 | 370,000 tested, 0.69% active | inhibition, % at 9.66 µM | SIAE FP-Rh probe binding, fluorescence polarization;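 active = inhibition above a cutoff: mean of compounds within the control limits plus 3 SD of those, cut at about 17% in these data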
PRMT1 FP inh: PRMT1 (human) inhibition, primary screen; 370,000 tested, 1.3% active; recombinant PRMT1, activity-based probe fluorescence polarization; Q99873; inhibition, % at 2.79 µM;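 active = inhibition above about 21% made by adding two undisclosed values, limit read from the data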
TCR CD3 inh: inhibitors of human TCR-CD3 interaction. TAMRA-labeled TCR probe fluorescence, biochemical. inhibition, % at 9.4 µM. 360,000 tested, 0.37% active; in the data active = inhibition above about 19%;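 note: recombinant mutant TCR 2C K166C tagged with TAMRA read by polarization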
Fam108B counter: Fam108B inhibition, counter-screen for RBBP9 inhibitors. recombinant Fam108B, FP-Rh probe fluorescence polarization. inhibition, % at 9.51 µM. 300,000 tested, 0.33% active;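 active = inhibition above the screen mean inhibition plus 3 SD, computed separately per campaign, cut at about 18% in these data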;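 note: inhibitors lower polarization as less probe binds the enzyme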
SIAE inh conf: human SIAE inhibition, confirmation; shares compounds with SIAE primary; SIAE FP-Rh activity-based probe, fluorescence polarization; inhibition, % at 9.66 µM; 2,300 tested, 13% active; AID 1117263;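 active = mean inhibition of the replicates above the hit cutoff set in the primary screen, cut at about 17% in these data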;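 note: inhibitors lower polarization as more probe stays unbound to SIAE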
Numbers stand for hits; . = inactive; / = not tested or not shown.

SMILES | PAD4 FP inh | PME-1 inh | SIAE primary | PRMT1 FP inh | TCR CD3 inh | Fam108B counter | SIAE inh conf
CN(C)CCSc1nc(O)c(-c2ccccc2)c(=O)n1-c1ccccc1 | . | . | . | . | . | . | /
O=C(CSc1nnc(-c2ccccc2)n1-c1ccc(Cl)cc1)Nc1ccc2cn[nH]c2c1 | / | / | . | . | / | / | /
COc1ccccc1C(=O)N(Cc1ccccn1)CC1CCCO1 (centres undefined) | / | / | . | . | / | / | /
CN(C)c1ccc(NC(=O)CSc2nnc(C3CCCCC3)n2N)cc1 | . | . | 20 | . | . | . | .
COc1cc(/C=N/N=C2/C(=O)Nc3ccccc32)ccc1O | . | . | . | . | . | . | /
CCOC(=O)C1=C(COC(=O)c2sccc2C)NC(=O)NC1C (centres undefined) | . | . | . | . | . | / | /
Cc1cccc(C(=O)NNC(=O)c2ccc(NS(=O)(=O)c3cccs3)cc2)c1C | . | . | . | . | . | / | /
COc1ccc(C(=O)OCC(=O)N2CCc3ccccc3C2)cc1OC | . | / | . | . | . | / | /
Cc1cc(C(=O)COC(=O)c2ccc[nH]c2=O)c(C)n1C1CC1 | . | . | 22.8 | . | . | . | .
Cc1cc(C)cc(N(CC(=O)NC2CCC(C)CC2)S(=O)(=O)c2ccc(Cl)s2)c1 (centres undefined) | / | / | . | . | / | / | /
O=C(Nc1ccc(F)c(Cl)c1)Nc1csc2ccccc12 | . | . | 23.3 | . | . | . | .
OC(c1ccccc1)(c1ccccc1)C1CCN(CCCNc2ccc(C(F)(F)F)cc2)CC1 | / | / | . | . | / | / | /
COc1ccc(/C=N/Nc2nc(-c3cccc(S(=O)(=O)N4CCCC4)c3)cs2)cc1OC | . | . | . | . | . | . | /
C[C@@H]1NC(=O)[C@H]2C[C@@]3(c4ccccc4)c4ccccc4N[C@H]3N2C1=O | / | / | . | . | / | / | /
CC(=O)NNC(=O)CCn1c2c(c3ccccc31)CCCC2 | . | . | 20.2 | . | . | . | .
CCNC(=S)N1CCc2cc(OC)c(OC)cc2C1COc1ccccc1OC (centres undefined) | . | . | 18 | . | . | . | .
CC(C)(C)CC(=O)NC(=S)NCc1ccccc1 | . | . | . | . | . | . | /
CC(C)NS(=O)(=O)c1cc(F)ccc1CN1C(=O)c2cccnc2C1=O | . | . | . | . | . | . | /
CC(C)N1CCc2c(-c3nc4ccccc4s3)csc2C1 | / | / | . | . | / | / | /
COCCNC(=O)c1cccc(OC2CCN(Cc3ccc(C(=O)OC)cc3)CC2)c1 | . | . | 51 | . | . | . | .
COC(=O)Nc1ncc(CN2CCc3ccccc3C2)s1 | . | . | 78 | . | . | . | .
COc1cc(NC(=O)[C@H]2O[C@@H](n3ccc(N)nc3=O)[C@H](O)[C@@H]2O)cc(OC)c1OC | / | / | 26 | . | . | / | 20
CN(/N=C/c1ccc(O)cc1O)c1ncc(C(F)(F)F)cc1Cl | . | . | 19 | . | . | . | .
O=C(NS(=O)(=O)c1ccccc1[N+](=O)[O-])[C@H]1O[C@@H](n2ccc(=O)[nH]c2=O)[C@H](O)[C@@H]1O | / | / | 30 | . | . | / | 30
CC1CCC(C(C)C)C(OC(=O)COC(=O)c2cc(O)ccc2N)C1 (centres undefined) | . | . | 20 | . | . | . | .
SMILES | PAD4 FP inh | PME-1 inh | SIAE primary | PRMT1 FP inh | TCR CD3 inh | Fam108B counter | SIAE inh conf
Cc1ccc(C(=O)O)cc1NC(=O)CSc1nnc(-c2ccccc2F)n1C1CCCCC1 | . | / | 19 | . | . | / | .
Cc1ccccc1CN1CCN(C(=O)[C@H]2O[C@@H](n3cnc(C(N)=O)n3)[C@H](O)[C@@H]2O)CC1 | / | / | 19 | . | . | / | 29
CSc1cccc(NC(=S)N(CCN(C)C)C(C)c2ccccn2)c1 (centres undefined) | . | . | . | . | . | . | /
O=C(CCc1nc2ccccc2c(=O)[nH]1)Nc1cccc(S(=O)(=O)N2CCCCC2)c1 | . | . | . | . | . | . | /
Cc1ccc(NC(=O)Nc2ccc3c(c2)[C@]2(CC(=O)N(CC(C)C)C2c2ccccc2)C(=O)N3C)cc1Cl (some centres undefined) | / | / | . | . | / | / | /
CCN(CC)c1ccc(NC(=S)NC(=O)c2cccs2)cc1 | . | . | 17 | . | . | . | .
CCC(CC)C(=O)NCCCCc1ccccc1 | . | . | 20 | . | . | . | .
C(=C\c1ccccc1)/CSc1nnc(-c2cccnc2)o1 | . | . | 21 | . | . | . | .
O=C(NC(=Nc1nc2ccccc2o1)NC(=O)c1ccccc1)c1ccccc1 | . | . | . | . | . | . | /
Cc1ccc(OCC(=O)Nc2cccc3nsnc23)c(C)c1 | . | . | 33 | . | . | . | .
Cc1nc(N2CCN(S(=O)(=O)c3ccc(Br)cc3)CC2)c2c(C)c(C)sc2n1 | . | . | 18.8 | . | . | . | .
CCN(CC)c1nc(C)nc2c1nnn2Cc1ccccc1 | / | / | . | . | / | / | /
CCCCN1C(=O)/C(=C/C=C2\SCCN2C)SC1=S | / | / | . | . | . | / | /
CN(Cc1cnn(-c2ccc(F)cc2)c1)C(=O)[C@H]1O[C@@H](n2cnc3c(N)ncnc32)[C@H](O)[C@@H]1O | / | / | 41 | . | . | / | 45
CC(=O)N1CCN(c2nnc(-c3ccccc3)c3ccccc23)CC1 | . | . | . | . | . | . | /
CC[C@@H](C)[C@H](NC(=O)OC(C)(C)C)c1nnc(S(=O)(=O)Cc2cc(C)ccc2C)o1 | . | . | . | . | . | . | /
O=C1CCN(Cc2ccccc2)C(=O)N1 | / | / | . | . | . | / | /
CCOc1ccc(OCC)c(NC(=O)Nc2ccc3c(c2)N(C)C(=O)CS3)c1 | . | . | 22 | . | . | . | .
COC(=O)[C@H]1C[C@@H]1[C@H](NC(=O)[C@H]1C[C@@H]1[C@H](NC(=O)OCc1ccccc1)c1ccccc1)c1ccccc1 | . | . | 19.5 | . | . | . | .
CCOCCCNC(=O)c1cc(Sc2ccc(F)cc2)nc2ccccc12 | . | . | . | . | . | . | /
Cc1cccc(Cn2cc(COC(=O)NCCc3c[nH]c4ccccc34)nn2)c1 | / | / | . | . | / | / | /
CSc1cccc(NC(=S)N(CCN(C)C)C(C)c2ccncc2)c1 (centres undefined) | . | . | 23 | . | . | . | .
CNC(=O)c1c(NC(=O)c2ccc(S(=O)(=O)N3CCCCC3C)cc2)sc2c1CCN(C)C2 (centres undefined) | . | . | 17.3 | . | . | . | .
C[C@H]1C(c2ccccc2F)O[C@]2(C[C@H](O)c3c(ccc4ccccc34)O2)C[C@@H]1O (some centres undefined) | / | / | . | . | / | / | /
